Experimental data published in PubChem BioAssay (EPA / NIEHS).
Inconclusive results are not listed. Calls of active or inactive are those of the source. The calls were made as follows, unless noted: active = hit-call score of the fitted dose curve at least 0.9, where 1 is the maximum; inactive = score below 0.9.

What was measured:
[1] = molecular target: Glucocorticoid receptor (Homo sapiens) (UniProt P04150); test: ATG_GR_TRANS: Attagene TRANS-FACTORIAL HepG2 Assay for human Glucocorticoid Receptor (GR) (AID 2282978; active = hit-call score of the fitted dose curve at least 0.9, where 1 is the maximum;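 also: activators score as hits since higher reporter transcript over DMSO is fitted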); conditions: HepG2 Attagene TRANS GR reporter, mRNA transcription
Method in brief: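 Exogenous NR-GAL4 fusion activity was assessed through induced GAL4-UAS reporter transcripts in transfected human HepG2 cells, quantified after 24 h by RT-PCR and fluorescent capillary electrophoresis with DMSO as baseline.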

[2] = molecular target: Oxysterols receptor LXR-alpha (Homo sapiens) (UniProt Q13133); test: ATG_LXRa_TRANS: Attagene TRANS-FACTORIAL HepG2 Assay for human Liver X Receptor alpha (LXRa) (AID 2282980; active = hit-call score of the fitted dose curve at least 0.9, where 1 is the maximum); conditions: HepG2 Attagene TRANS reporter, LXRa transactivation
Method in brief: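 HepG2 cells transiently transfected with GAL4-UAS reporter units for chimeric NR-Gal4 proteins, exposed to chemicals for 24 h. Reporter mRNA quantified by RT-PCR and capillary electrophoresis; gain of signal fitted relative to DMSO.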

[3] = molecular target: Hepatocyte nuclear factor 4-alpha (Homo sapiens) (UniProt P41235); test: ATG_HNF4a_TRANS: Attagene TRANS-FACTORIAL HepG2 Assay for human Hepatocyte Nuclear Factor 4 alpha (HNF4a) (AID 2282982; active = hit-call score of the fitted dose curve at least 0.9, where 1 is the maximum); conditions: HepG2 HNF4a transactivation reporter, mRNA readout
Method in brief: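 Multiplexed reporter assay: transfected HepG2, 24 h exposure, total RNA → oligo(dT) RT → PCR → 6-FAM extension → HpaI digest → CE fluorescence. DMSO = negative control.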

[4] = ATG_M_06_TRANS: Attagene TRANS-FACTORIAL HepG2 Assay for M06 Transcription Factor (Internal Marker) (AID 2282983; active = hit-call score of the fitted dose curve at least 0.9, where 1 is the maximum;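 also: reporter transcript level by RT-PCR then capillary electrophoresis fluorescence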); conditions: HepG2 Attagene TRANS M06 internal marker reporter
Method in brief: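 mRNA levels of a reporter transcript, quantified as FAM fluorescence on capillary electrophoresis, served as readout. HepG2 cells expressing exogenous GAL4-chimera reporter constructs were exposed for 24 h. Gain of signal over DMSO was evaluated.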

[5] = molecular target: Nuclear receptor subfamily 4 group A member 2 (Homo sapiens) (UniProt P43354); test: ATG_NURR1_TRANS: Attagene TRANS-FACTORIAL HepG2 Assay for human Nuclear Receptor Related Protein 1 (NURR1) (AID 2282985; active = hit-call score of the fitted dose curve at least 0.9, where 1 is the maximum); conditions: HepG2 Attagene TRANS reporter, mRNA readout
Method in brief: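 Measures transcriptional activation by an exogenous NR-Gal4 chimera in transfected HepG2 liver cells. After 24 h, reporter RNA is reverse-transcribed, amplified and resolved by capillary electrophoresis; DMSO defines baseline.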

[6] = molecular target: Transcriptional activator Myb (Homo sapiens) (UniProt P10242); test: ATG_Myb_CIS: Attagene CIS-FACTORIAL HepG2 Assay for human Myeloblastosis (Myb) Proto-Oncogene Transcription Factor (AID 2282986); conditions: HepG2 Attagene CIS-FACTORIAL Myb reporter transcription; actives raise or lower the signal
Method in brief: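 In this HepG2 transient-transfection format, cis-regulated reporter mRNA is quantified 24 h post-dosing by RT-PCR with capillary electrophoresis, fitted bidirectionally to DMSO baseline.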

[7] = molecular target: Nuclear respiratory factor 1 (Homo sapiens) (UniProt Q16656); test: ATG_NRF1_CIS: Attagene CIS-FACTORIAL HepG2 Assay for human Nuclear Respiratory Factor 1 (NRF1) Orphan Gene (AID 2282987); conditions: HepG2 NRF1 cis-element reporter, Attagene multiplex; actives raise or lower the signal
Method in brief: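 Using DMSO as baseline, gain- or loss-of-signal was fitted for reporter mRNA levels in HepG2 cells transiently transfected with cis-regulated reporter units. Samples were taken 24 h after dosing and read by RT-PCR with capillary electrophoresis.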

[8] = ATG_NFI_CIS: Attagene CIS-FACTORIAL HepG2 Assay for human Nuclear Factor I (NFI) (AID 2282989); conditions: HepG2 cis-regulatory reporter, NFI response element transcription; actives raise or lower the signal
Method in brief: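 Transient MRTU transfection of HepG2 → 24 h chemical dosing → total RNA, oligo(dT) RT → PCR, 6-FAM primer extension, HpaI cut → capillary electrophoresis. Endpoint fitted bidirectionally relative to DMSO.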

[9] = molecular target: Myc proto-oncogene protein (Homo sapiens) (UniProt P01106); test: ATG_Myc_CIS: Attagene CIS-FACTORIAL HepG2 Assay for human Myelocytomatosis (Myc) Proto-Oncogene Transcription Factor (AID 2282990); conditions: HepG2, Attagene cis-reporter transcription factor activity; actives raise or lower the signal
Method in brief: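 HepG2, transient MRTU transfection (cis promoters, endogenous TFs); 24 h dosing; TriZol RNA → oligo(dT) RT → PCR → 6-FAM primer extension → HpaI cut → CE. Bidirectional fit vs DMSO.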

[10] = ATG_NF_kB_CIS: Attagene CIS-FACTORIAL HepG2 Assay for human Nuclear Factor Kappa B (NF-kB) (AID 2282991); conditions: HepG2 Attagene cis-factorial NF-kB reporter mRNA; actives raise or lower the signal
Method in brief: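 Endpoint from a 52-component multiplexed HepG2 reporter panel: cis-regulated transcription units transiently transfected, 24 h dosing, reporter mRNA quantified by RT-PCR and capillary electrophoresis, scored as increase or decrease against DMSO.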

[11] = ATG_NRF2_ARE_CIS: Attagene CIS-FACTORIAL HepG2 Assay for human Nuclear Factor Erythroid 2 Related Factor 2 (NFR2) response to Antioxidant Response Elements (ARE) (AID 2282992); conditions: HepG2 Attagene ARE/NRF2 reporter, transcription factor activity; actives raise or lower the signal
Method in brief: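 Readout: reporter mRNA quantified by RT-PCR plus FAM-labelled primer extension, HpaI digestion and capillary electrophoresis, 24 h after dosing transfected HepG2 cells. Gain or loss of signal is fitted bidirectionally against DMSO baseline.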

[12] = ATG_Oct_MLP_CIS: Attagene CIS-FACTORIAL HepG2 Assay for human Octamer-Binding Transcription Factor (Oct) (AID 2282993); conditions: HepG2 Attagene cis-factorial Oct reporter, mRNA; actives raise or lower the signal
Method in brief: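 Transient MRTU transfection of HepG2 → 24 h compound treatment → RNA isolation, reverse transcription, PCR → 6-FAM primer extension, HpaI digest → capillary electrophoresis. Activity fitted both directions against DMSO.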

[13] = molecular target: Cellular tumor antigen p53 (Homo sapiens) (UniProt P04637); test: ATG_p53_CIS: Attagene CIS-FACTORIAL HepG2 Assay for human p53 Transcription Factor (AID 2282994); conditions: HepG2 p53 cis-element reporter, Attagene mRNA; actives raise or lower the signal
Method in brief: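 Read-out: reporter mRNA by RT-PCR plus capillary electrophoresis with fluorescence detection. Human HepG2 liver cells carried transfected multi-reporter cis-element constructs, dosed 24 h. Gain or loss of signal fitted bidirectionally against DMSO control.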

[14] = BSK_3C_TissueFactor: BioMAP Diversity Plus: 3C Assay for Tissue Factor Biomarker Activity (AID 2282997); conditions: BioMAP 3C HUVEC, tissue factor biomarker readout; actives raise or lower the signal
Method in brief: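 Tissue Factor measured by ELISA, 24 h after treatment of primary HUVEC in the BioMAP 3C setting.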

[15] = BSK_3C_uPAR: BioMAP Diversity Plus: 3C Assay for Urokinase-type plasminogen activator receptor (uPAR) Biomarker Activity (AID 2282998); conditions: BioMAP 3C HUVEC, uPAR biomarker ELISA; actives raise or lower the signal
Method in brief: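 ELISA readout of uPAR on human vascular endothelium (umbilical vein primary cells), taken 24 h after chemical dosing. Increases and decreases are both fitted relative to DMSO vehicle.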

[16] = BSK_3C_VCAM1: BioMAP Diversity Plus: 3C Assay for Vascular cell adhesion molecule 1 (VCAM1) Biomarker Activity (AID 2282999); conditions: BioMAP 3C HUVEC, VCAM1 ELISA, cytokine-stimulated; actives raise or lower the signal
Method in brief: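 Activity fitted in both directions relative to DMSO, with ELISA measurement of the surface marker on primary HUVEC (3C) at 24 h post-treatment; parallel SRB staining (0.1% SRB, TCA-fixed, 560 nm) flagged overt cytotoxicity.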

[17] = BSK_4H_Eotaxin3: BioMAP Diversity Plus: 4H Assay for Eotaxin 3 Biomarker Activity (AID 2283000); conditions: primary human endothelial cells (HUVEC); actives raise or lower the signal;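 also: CCL26 protein level quantified by ELISA in parallel with SRB cytotoxicity check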
Method in brief: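 Eotaxin-3 (CCL26) levels were measured by ELISA in HUVEC primary cultures 24 h post-dosing. Gain or loss of signal was fitted in both directions, with DMSO serving as baseline and negative control.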

[18] = ATG_M_32_TRANS: Attagene TRANS-FACTORIAL HepG2 Assay for M32 Transcription Factor (Internal Marker) (AID 2282984; active = hit-call score of the fitted dose curve at least 0.9, where 1 is the maximum;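 also: transcript level of a background control reporter unit measured by RT-PCR and capillary electrophoresis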); conditions: HepG2 Attagene TRANS M32 internal marker reporter
Method in brief: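 Cell-based TRANS-format assay in HepG2: exogenous chimeric GAL4 reporter units transiently expressed, compounds applied 24 h. Reporter mRNA detected by RT-PCR plus capillary electrophoresis; this readout is an internal background marker.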

[19] = molecular target: Oxysterols receptor LXR-beta (Homo sapiens) (UniProt P55055); test: ATG_LXRb_TRANS: Attagene TRANS-FACTORIAL HepG2 Assay for human Liver X Receptor beta (LXRb) (AID 2282981; active = hit-call score of the fitted dose curve at least 0.9, where 1 is the maximum); conditions: HepG2 Attagene TRANS GAL4-LXRb reporter, mRNA
Method in brief: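 After 24 h of chemical treatment, transfected HepG2 cells yield total RNA; reporter cDNA is PCR-amplified, FAM-labelled, HpaI-cut and run on capillary electrophoresis. Signal reflects chimeric LXRb-Gal4 activity on GAL4-UAS reporters.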

Measured: outcome

Chain of Oxysterols receptor LXR-alpha (Homo sapiens) (Q13133 whole entry, looked up, the tested form may be a part): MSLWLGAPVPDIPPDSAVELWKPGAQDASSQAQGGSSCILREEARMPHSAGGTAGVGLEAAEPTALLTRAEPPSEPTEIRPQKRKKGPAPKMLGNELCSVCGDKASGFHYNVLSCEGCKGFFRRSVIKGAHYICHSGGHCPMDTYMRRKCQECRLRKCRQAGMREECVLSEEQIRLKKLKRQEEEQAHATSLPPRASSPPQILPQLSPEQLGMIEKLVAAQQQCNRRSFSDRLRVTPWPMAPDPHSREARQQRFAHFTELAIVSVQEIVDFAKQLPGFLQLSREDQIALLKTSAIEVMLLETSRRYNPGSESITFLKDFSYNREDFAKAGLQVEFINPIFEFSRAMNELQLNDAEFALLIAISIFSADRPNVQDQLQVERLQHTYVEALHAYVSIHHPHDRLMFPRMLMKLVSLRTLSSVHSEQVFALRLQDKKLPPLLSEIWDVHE
Chain of Myc proto-oncogene protein (Homo sapiens) (P01106 whole entry, looked up): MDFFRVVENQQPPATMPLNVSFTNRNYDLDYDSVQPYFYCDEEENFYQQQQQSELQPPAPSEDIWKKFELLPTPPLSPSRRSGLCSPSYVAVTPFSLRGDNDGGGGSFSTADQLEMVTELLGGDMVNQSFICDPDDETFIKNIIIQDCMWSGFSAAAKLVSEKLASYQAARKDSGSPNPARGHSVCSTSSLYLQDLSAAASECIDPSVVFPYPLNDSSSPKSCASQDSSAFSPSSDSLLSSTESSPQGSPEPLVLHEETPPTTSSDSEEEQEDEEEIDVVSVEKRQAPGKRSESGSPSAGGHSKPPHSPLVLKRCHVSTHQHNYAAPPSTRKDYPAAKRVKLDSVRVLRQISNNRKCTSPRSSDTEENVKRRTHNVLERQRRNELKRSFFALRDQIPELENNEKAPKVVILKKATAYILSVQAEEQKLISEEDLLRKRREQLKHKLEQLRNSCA
Chain of Glucocorticoid receptor (Homo sapiens) (P04150 whole entry, looked up, the tested form may be a part): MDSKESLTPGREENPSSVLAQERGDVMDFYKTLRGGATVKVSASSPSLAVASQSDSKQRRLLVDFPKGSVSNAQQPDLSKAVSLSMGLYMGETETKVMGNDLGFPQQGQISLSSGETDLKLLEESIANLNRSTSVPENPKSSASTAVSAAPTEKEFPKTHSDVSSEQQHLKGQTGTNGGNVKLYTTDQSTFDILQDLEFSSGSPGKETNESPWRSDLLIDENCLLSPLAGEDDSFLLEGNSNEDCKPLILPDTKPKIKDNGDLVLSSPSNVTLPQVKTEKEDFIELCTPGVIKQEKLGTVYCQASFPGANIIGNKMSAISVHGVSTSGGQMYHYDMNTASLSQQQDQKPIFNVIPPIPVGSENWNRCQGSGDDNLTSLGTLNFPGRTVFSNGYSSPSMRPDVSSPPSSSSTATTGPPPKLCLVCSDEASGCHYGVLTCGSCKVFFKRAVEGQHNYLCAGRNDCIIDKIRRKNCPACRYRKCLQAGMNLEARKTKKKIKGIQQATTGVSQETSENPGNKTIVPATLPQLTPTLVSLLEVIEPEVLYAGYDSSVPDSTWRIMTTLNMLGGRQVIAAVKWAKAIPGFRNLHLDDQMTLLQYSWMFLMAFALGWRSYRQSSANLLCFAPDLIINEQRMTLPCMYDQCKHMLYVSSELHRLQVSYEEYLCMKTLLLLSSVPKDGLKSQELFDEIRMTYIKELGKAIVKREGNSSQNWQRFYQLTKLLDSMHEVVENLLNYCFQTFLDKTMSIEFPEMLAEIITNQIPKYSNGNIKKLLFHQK
Chain of Nuclear respiratory factor 1 (Homo sapiens) (Q16656 whole entry, looked up): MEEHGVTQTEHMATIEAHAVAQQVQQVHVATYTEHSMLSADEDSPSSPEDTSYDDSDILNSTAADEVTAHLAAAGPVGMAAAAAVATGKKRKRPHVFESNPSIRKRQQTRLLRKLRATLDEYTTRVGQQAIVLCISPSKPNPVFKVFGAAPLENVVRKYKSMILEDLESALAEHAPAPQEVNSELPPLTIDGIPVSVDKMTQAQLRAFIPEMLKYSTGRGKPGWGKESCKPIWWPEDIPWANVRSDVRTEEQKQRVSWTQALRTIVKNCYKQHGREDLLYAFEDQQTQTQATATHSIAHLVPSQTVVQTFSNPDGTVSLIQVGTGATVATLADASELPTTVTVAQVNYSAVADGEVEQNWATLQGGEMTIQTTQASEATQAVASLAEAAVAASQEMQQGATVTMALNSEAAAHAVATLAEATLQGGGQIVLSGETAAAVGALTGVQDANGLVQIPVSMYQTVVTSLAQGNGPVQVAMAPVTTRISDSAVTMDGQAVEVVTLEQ
Chain of Nuclear receptor subfamily 4 group A member 2 (Homo sapiens) (P43354 whole entry, looked up, the tested form may be a part): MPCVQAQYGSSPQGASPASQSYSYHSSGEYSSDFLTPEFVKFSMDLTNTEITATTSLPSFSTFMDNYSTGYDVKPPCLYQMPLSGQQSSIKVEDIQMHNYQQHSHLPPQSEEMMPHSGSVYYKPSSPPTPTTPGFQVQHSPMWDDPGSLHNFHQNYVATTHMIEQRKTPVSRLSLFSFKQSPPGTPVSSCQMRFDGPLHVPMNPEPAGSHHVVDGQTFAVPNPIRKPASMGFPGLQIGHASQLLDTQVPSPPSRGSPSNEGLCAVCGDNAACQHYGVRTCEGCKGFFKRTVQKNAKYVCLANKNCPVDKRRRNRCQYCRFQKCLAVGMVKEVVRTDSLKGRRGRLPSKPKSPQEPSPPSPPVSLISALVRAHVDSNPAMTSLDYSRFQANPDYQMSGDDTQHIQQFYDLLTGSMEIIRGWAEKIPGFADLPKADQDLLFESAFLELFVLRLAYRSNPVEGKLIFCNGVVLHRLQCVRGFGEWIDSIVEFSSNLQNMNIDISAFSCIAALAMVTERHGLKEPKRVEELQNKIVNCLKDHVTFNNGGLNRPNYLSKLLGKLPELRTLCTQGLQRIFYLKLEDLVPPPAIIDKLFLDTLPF
Chain of Hepatocyte nuclear factor 4-alpha (Homo sapiens) (P41235 whole entry, looked up): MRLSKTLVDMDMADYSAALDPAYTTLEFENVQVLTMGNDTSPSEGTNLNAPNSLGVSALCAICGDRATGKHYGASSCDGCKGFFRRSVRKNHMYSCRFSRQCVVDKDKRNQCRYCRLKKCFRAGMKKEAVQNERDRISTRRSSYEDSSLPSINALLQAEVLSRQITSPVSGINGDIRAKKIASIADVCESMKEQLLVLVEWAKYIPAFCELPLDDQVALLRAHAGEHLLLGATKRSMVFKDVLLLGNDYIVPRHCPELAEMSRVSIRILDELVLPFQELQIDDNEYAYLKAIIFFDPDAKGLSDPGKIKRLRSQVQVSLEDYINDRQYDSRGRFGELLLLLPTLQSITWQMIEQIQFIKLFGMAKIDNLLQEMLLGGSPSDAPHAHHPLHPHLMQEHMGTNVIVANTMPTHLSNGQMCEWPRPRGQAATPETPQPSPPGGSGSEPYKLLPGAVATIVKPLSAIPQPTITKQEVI
Chain of Transcriptional activator Myb (Homo sapiens) (P10242 whole entry, looked up): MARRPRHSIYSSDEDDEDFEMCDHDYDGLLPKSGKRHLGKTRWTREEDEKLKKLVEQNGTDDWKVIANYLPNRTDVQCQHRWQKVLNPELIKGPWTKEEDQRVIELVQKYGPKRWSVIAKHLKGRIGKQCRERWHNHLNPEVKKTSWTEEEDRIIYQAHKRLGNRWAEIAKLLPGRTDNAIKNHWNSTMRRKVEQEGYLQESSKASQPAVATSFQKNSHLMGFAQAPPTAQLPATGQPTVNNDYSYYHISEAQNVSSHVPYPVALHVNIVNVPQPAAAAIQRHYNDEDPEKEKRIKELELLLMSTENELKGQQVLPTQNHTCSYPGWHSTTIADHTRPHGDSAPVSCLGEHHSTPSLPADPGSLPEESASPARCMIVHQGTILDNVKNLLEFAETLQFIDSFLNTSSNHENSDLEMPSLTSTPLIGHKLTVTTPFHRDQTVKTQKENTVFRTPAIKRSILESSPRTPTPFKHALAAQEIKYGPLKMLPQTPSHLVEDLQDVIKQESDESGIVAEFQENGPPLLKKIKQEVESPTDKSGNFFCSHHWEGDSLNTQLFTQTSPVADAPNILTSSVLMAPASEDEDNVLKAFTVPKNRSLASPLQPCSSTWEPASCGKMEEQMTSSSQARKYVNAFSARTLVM
Chain of Cellular tumor antigen p53 (Homo sapiens) (P04637 whole entry, looked up): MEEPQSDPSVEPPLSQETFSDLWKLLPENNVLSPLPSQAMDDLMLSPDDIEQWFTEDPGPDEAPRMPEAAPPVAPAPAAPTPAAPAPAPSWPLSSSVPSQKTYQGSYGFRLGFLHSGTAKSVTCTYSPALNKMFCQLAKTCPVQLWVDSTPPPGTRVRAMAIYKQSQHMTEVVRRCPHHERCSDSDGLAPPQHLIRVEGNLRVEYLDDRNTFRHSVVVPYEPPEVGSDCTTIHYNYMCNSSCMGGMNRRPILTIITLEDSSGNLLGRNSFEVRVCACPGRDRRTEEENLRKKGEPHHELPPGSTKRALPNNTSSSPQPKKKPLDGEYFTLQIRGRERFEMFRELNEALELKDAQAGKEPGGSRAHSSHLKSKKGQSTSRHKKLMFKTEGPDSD
Chain of Oxysterols receptor LXR-beta (Homo sapiens) (P55055 whole entry, looked up, the tested form may be a part): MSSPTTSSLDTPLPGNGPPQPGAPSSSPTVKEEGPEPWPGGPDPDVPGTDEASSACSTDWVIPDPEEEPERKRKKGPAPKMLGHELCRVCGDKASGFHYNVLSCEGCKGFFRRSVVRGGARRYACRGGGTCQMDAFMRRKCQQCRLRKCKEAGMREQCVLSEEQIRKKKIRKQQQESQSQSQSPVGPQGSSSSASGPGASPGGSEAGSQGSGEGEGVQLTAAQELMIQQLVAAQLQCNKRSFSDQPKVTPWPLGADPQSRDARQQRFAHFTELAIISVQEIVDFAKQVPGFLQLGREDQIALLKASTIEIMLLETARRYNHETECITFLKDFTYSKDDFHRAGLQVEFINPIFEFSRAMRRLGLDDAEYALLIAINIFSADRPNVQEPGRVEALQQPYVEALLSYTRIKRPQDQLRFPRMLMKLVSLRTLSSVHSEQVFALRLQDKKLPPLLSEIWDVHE

O=C1OC[C@H](Cc2cccc(O)c2)[C@H]1Cc1cccc(O)c1
inactive: [1] | [2] | [3] | [4] | [5] | [6] | [7] | [8] | [9] | [10] | [11] | [12] | [13] | [14] | [15] | [16] | [17]

CCCCCCC(CO)CCCC (configuration not stated)
inactive: [1] | [2] | [3] | [18] | [5] | [6] | [7] | [8] | [9] | [10] | [11] | [12] | [13] | [14] | [15] | [16] | [17]

CCCC(C)C(O)CC (configuration not stated)
inactive: [1] | [2] | [19] | [5] | [6] | [8] | [9] | [11] | [12] | [13]

COC(=O)c1cccnc1
inactive: [1] | [2] | [3] | [4] | [18] | [6] | [7] | [8] | [9] | [10] | [11] | [12] | [13]

C=C(C)C(=O)OCCOCCOCCOC(=O)C(=C)C
inactive: [1] | [2] | [18] | [6] | [7] | [8] | [9] | [10] | [11] | [12] | [13] | [14] | [15] | [16] | [17]
